Screens (PubChem)
Pf Dd2 inh: inhibitors of Plasmodium falciparum Dd2 growth. P. falciparum Dd2 growth, SYBR Green, 72 h. Potency, µM (highest dose often 28.9 µM), without a hit: at the highest dose activity, negative = inhibition, most hits filed as inhibitors. 120,000 compounds, 4.3% hits; active means well fitted inhibition curve with a large enough effect;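 further: plate controls were DMSO vehicle for no effect and reference drug for full effect; nearly all actives have a fitted effect of over 65% in size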
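Infected erythrocytes (Dd2, 0.3% parasitemia, 2.5% hematocrit final) are added to compound in RPMI-1640/Albumax II medium, grown 72 h at 37C in low oxygen, then lysed with saponin/Triton-X containing SYBR Green and read by fluorescence.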
* marks the source's active call; other numbers are inactive results; i = inactive; [ ] = another dose, or the depositor's remark. Many of the other results were omitted from the sample, so hits are more common in it than they were. Potency means the concentration at half of the fitted maximal effect.

SMILES | Pf Dd2 inh
CC(=O)N1C[C@@H](NC(=O)Nc2ccc(F)cc2F)C[C@H]1C(=O)N[C@H](Cc1c[nH]c2ccccc12)C(N)=O | -20%
Cc1cccc(-c2nc3c4ccccc4nc(NCc4ccc(Cl)cc4)n3n2)c1 | -16%
CCNc1ncnc2sc3c(c12)CCN(Cc1ccc[nH]1)C3 | 1µM*
O=C(NCc1ccco1)c1ccc(Cn2c(SCc3ccccc3)nc3cccnc32)cc1 | -18%
COc1cccc(-c2cc(C(=O)Nc3cc(Cl)ccc3O)on2)c1 | 1µM*
COc1ccc(-c2cnc3n[nH]c(-c4ccc(OC)c(F)c4)c3n2)cn1 | i
Cc1cc(C(=O)N[C@@H]2CN(Cc3ccccc3)C[C@H]2CN(C)C)n[nH]1 | 16%
Cc1ccc(NC(=O)C(=O)NCC(c2cccnc2)N2CCN(Cc3ccccc3)CC2)cc1C (centres undefined) | 5.6µM*
Cc1ccc(NC(=O)Nc2ccc(C)n(CC(=O)NCCC(C)C)c2=O)cc1 | i
O=C1NCc2ccccc2CC12CCCCN2Cc1cccc(F)c1 (centres undefined) | -29%
Cc1ccc(C#N)c(=O)n1CC(=O)Nc1ccccc1C(F)(F)F | 9%
O=C(c1ccccc1F)N1CCn2c(nnc2-c2cccnc2)C1 | 8%
O=C(Nc1ccc2c(N3CCCCC3)ncnc2c1)c1ccc(F)c(F)c1 | 2µM*
COC[C@@H]1CN(C(=O)Cc2cccc(OC)c2)C[C@H]1c1ccccn1 | -3%
CCn1cc(C(=O)N2CCOc3c(O)cc(-c4ccccc4C)cc3C2)cn1 | 13µM*
CCOc1cc(-c2nnc(SCC(=O)NCc3ccc(C)cc3)nc2-c2ccc(OC)c(OCC)c2)ccc1OC | 13%
CCc1ccccc1NC(=O)Nc1cccc(-c2ccc(N3CCOCC3)nn2)c1 | -24%
COc1ccc(C(CC(=O)N2CCCC2)c2cn(Cc3ccccc3)c3ccccc23)cc1OC (centres undefined) | i
O=C(NC1CCc2n[nH]c(=O)n2CC1)c1n[nH]c2ccccc12 (centres undefined) | 10%
COc1ccc(F)c(CN2CCCC(O)(CN3CCOC(C)(C)C3)C2=O)c1 (centres undefined) | 9%
CC(C)NC(=O)C[C@@H]1O[C@H](CNC(=O)c2ccccc2)[C@@H](O)[C@H]1O | 4%[44.1 µM]
O=C(Nc1ccccc1F)C1c2ccccc2C(=O)N(Cc2ccccc2)C12CCCC2 (centres undefined) | 11µM*
CC(=O)N(C1CC1)C1CCOC2(CCN(C(=O)c3cccc4nccnc34)CC2)C1 (centres undefined) | i
CN1CCN(C(=O)c2ccc3c(c2)N(Cc2cccc(Cl)c2)C(=O)c2ccccc2S3(=O)=O)CC1 | i
CC(C)c1nc2c(c(-c3ccc(O)cc3)n1)CN(Cc1ccccc1)CC2 | -5%
SMILES | Pf Dd2 inh
COc1ccc(N2CCN(Cc3nc(-c4ccc(C)cc4)no3)CC2)cc1 | i
COc1cccc(-c2[nH]cnc2-c2ccccc2)c1OCCCn1ccnc1 | 3.2µM*
CCn1ccc(C(=O)NCc2cccnc2N(C)CCc2ccccn2)n1 | -11%
COc1cccc(CN2CCC(C(Cc3ccccc3F)N(C)C(=O)c3cccs3)CC2)c1O (centres undefined) | i
CCc1ccc(-n2c(=O)c3cccnc3n2CC(=O)NCc2ccc(F)cc2)cc1 | -21%
CCc1noc(-c2cn(C3CCN(C(=O)c4cc(Cl)ccc4OC)CC3)nn2)n1 | -28%
CCOC(=O)C1CCCN(S(=O)(=O)c2ccc3c(c2)oc(=O)n3C)C1 (centres undefined) | -2%
COc1ccc(CNC(=O)C[C@@H]2C[C@H]3O[C@H](CNC(=O)NCc4ccccc4)[C@@H](O)[C@H]3O2)cc1 | 9%
Cc1ccc(N2CCN(c3nc4ccc(C(=O)c5ccccc5)cc4n4cnnc34)CC2)c(C)c1 | 15%
COC[C@@H]1CN(Cc2ccc(Br)o2)C[C@H]1C(=O)NC1CC1 | 1%
Cc1ccc(C)c(OCCn2cc(C(=O)c3ccco3)c3ccccc32)c1 | 1µM*
Cc1noc(C)c1S(=O)(=O)NCC(=O)N1CCCCCNC(=O)CC1c1ccccc1 (centres undefined) | 10%
O=C(NCC1Cn2cccc2CN1Cc1ccccc1)c1n[nH]c2ccccc12 (centres undefined) | 13µM*
CCC1=Nc2cc(C(=O)NCCC(C)C)ccc2Sc2ccc(Br)cc21 | 13µM*
O=C(O)C[C@@H]1CCN(C(=O)Cc2ccccc2)C[C@@H]1CCN1CCC[C@H]1C(=O)O | 12%[44.1 µM]
Cc1ccc(C2(O)CCN(c3ncccc3C(F)(F)F)CC2)nc1 | -19%
COc1ccc(Nc2cc3c(cn2)CN(CCc2ccccc2)CCN3)cc1OC | 10µM*
COC(=O)C1=C(C)NC(=O)NC1c1ccc(N(C)C)cc1 (centres undefined) | -12%
Cc1cc(=O)n(CC(=O)Nc2ccccc2)c(N2CCc3ccccc3C2)n1 | i
Cc1ccccc1-c1noc(CNC(C)c2ccc(-n3cncn3)cc2)n1 (centres undefined) | 2%
CCCN(CCC)CCCNC(=O)C1CCN(c2nc3ccc(CC)cc3s2)CC1 | 7.1µM*
Cc1nn(-c2ccc(C(F)(F)F)cc2)c(C)c1[C@@H]1C=C[C@@H](NC(=O)COc2ccccc2)C1 | -4%
CC(=O)NC[C@@H]1C=C(C)[C@H](CC(=O)O)C[C@H]1C(C)C | 44%[44.1 µM]
O=C(CC1=CCNCC1)N(Cc1ccccn1)CC1CCCO1 (centres undefined) | -19%
O=C(Nc1ccc(F)cc1)c1cc2cccnn2n1 | i
SMILES | Pf Dd2 inh
COCCCNC(=O)[C@H]1CN(Cc2ccccc2)C[C@H]1C(=O)O | -7%
COc1ccc(CNC(=O)C2CCCN(S(=O)(=O)c3cccc4nsnc34)C2)cc1 (centres undefined) | -19%
Cc1c(C(=O)Nc2cccc(C(F)(F)F)c2)oc2ccc(S(=O)(=O)N(C)C3CCCCC3)cc12 | 11µM*
COc1cccc(CC2(CO)CCCN(C(=O)c3cn4ccsc4n3)C2)c1 (centres undefined) | -21%
COc1cccc(S(=O)(=O)N2CCC3(CC2)CC(OCC2CC2)CCO3)c1 (centres undefined) | -2%
Cc1c(C(=O)N(Cc2cccc(Cl)c2)Cc2ccco2)oc2ccccc12 | 3%
O=C(CC1=CCCCC1)N1CCC(C2CCNC2)CC1 (centres undefined) | 2%
COCC(=O)N1CCC(Oc2ccc(C(=O)N(C)C)cn2)CC1 | i
Cc1noc(C)c1Cn1cc2c3c(cccc31)[C@H](CC(C)C)N[C@H](C(=O)O)C2 | i
CCCCN(C)CCNC(=O)c1cc(-c2cccnc2)nc2ccc(S(=O)(=O)N3CCC(C)CC3)cc12 | 5µM*
COc1cccc(C(=O)N2CC(c3nnc(C(C)C)o3)C3(CCOCC3)C2)c1OC (centres undefined) | -16%
CCOc1ccc(-n2c(SCC(=O)NC3CCCCC3)nc3c([nH]c4ccccc43)c2=O)cc1 | -15%
NC(=O)[C@H](Cc1cccs1)NC(=O)[C@@H]1[C@@H](NC(=O)Nc2ccc(F)cc2F)CCN1C(=O)c1cnccn1 | -19%
Cc1nc2c(N)cccn2n1 | 6%
Cc1ccc(C2=NC3(CCN(C(=O)c4ccncc4)CC3)ON2)cc1 | -24%
CCC(=O)N1CCc2cc(Br)cc(S(=O)(=O)N3CCCC(C(=O)Nc4cc(C)ccc4OC)C3)c21 (centres undefined) | i
OCc1ccc(CN2C[C@H](O)C[C@H]2c2nc(Cc3ccc(F)cc3Cl)no2)o1 | -4%[44.1 µM]
CCc1ccc(C(=O)N2CCCC(c3noc(-c4cc5c(=O)[nH]c(C)cn5n4)n3)C2)cc1 (centres undefined) | 0.89µM*
COc1ccccc1OCC(=O)c1ccc2c(c1)N(CCCC(=O)N1CCOCC1)C(=O)CO2 | i
COc1ccccc1CC(=O)N1CCCc2ncc(C(=O)NCCOc3ccccc3)cc21 | i
NC(=O)c1cc[nH]c1C1CCCN(C(=O)COc2ccc(Cl)cc2)C1 (centres undefined) | -18%
